Measurements reported in PubChem BioAssay (NCI).
Compounds without any hit were thinned out: in the full panel of roughly 83,000, 20% have a hit.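 Testing used 96-well plates and a 48-hour single-concentration exposure. Example: -40 means 40% of the starting cells died.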 Values without a mark were called inactive. Activity calls are given as the source filed them. How the source made its calls: active means growth percent below 10; inactive means the rest.

How the values were obtained:
Assay in all cases: NCI-60 one-dose screen, 48 h (100 = growth as untreated, 0 = no growth, -100 = all killed)
Conditions in all cases: 10 µM unless noted
HCT-15 colon = tested on: HCT-15 colon
HT29 colon = tested on: HT29 colon
SNB-75 CNS = tested on: SNB-75 CNS
SNB-19 CNS = tested on: SNB-19 CNS
U251 CNS = tested on: U251 CNS
PC-3 prostate = tested on: PC-3 prostate
SK-MEL-5 melanoma = tested on: SK-MEL-5 melanoma
UACC-62 melanoma = tested on: UACC-62 melanoma
LOX IMVI melanoma = tested on: LOX IMVI melanoma
SK-MEL-28 melanoma = tested on: SK-MEL-28 melanoma
SK-MEL-2 melanoma = tested on: SK-MEL-2 melanoma
EKVX NSCLC = tested on: EKVX NSCLC
SN12C renal = tested on: SN12C renal
UO-31 renal = tested on: UO-31 renal
TK-10 renal = tested on: TK-10 renal
ACHN renal = tested on: ACHN renal
CAKI-1 renal = tested on: CAKI-1 renal
A498 renal = tested on: A498 renal
CCRF-CEM leukemia = tested on: CCRF-CEM leukemia
MOLT-4 leukemia = tested on: MOLT-4 leukemia

Compound | growth (HCT-15 colon) | growth (HT29 colon) | growth (SNB-75 CNS) | growth (SNB-19 CNS) [%] | growth (U251 CNS) | growth (PC-3 prostate) | growth (SK-MEL-5 melanoma) | growth (UACC-62 melanoma) | growth (LOX IMVI melanoma) | growth (SK-MEL-28 melanoma) | growth (SK-MEL-2 melanoma) | growth (EKVX NSCLC) | growth (SN12C renal) [%] | growth (UO-31 renal) | growth (TK-10 renal) | growth (ACHN renal) | growth (CAKI-1 renal) | growth (A498 renal) | growth (CCRF-CEM leukemia) | growth (MOLT-4 leukemia)
CCN(CC)C(=O)CC1=C(C)/C(=C/c2[nH]c(-c3ccc[nH]3)cc2OC)N=C1C | 1.25% (active) | 12.4% | 14.2% | 42.4 | 23.9% | 3.87% (active) | -59.3% (active) | -51.8% (active) | -58.8% (active) | 25.6% | -36.1% (active) | 32.7% | 29.1 | -59.3% (active) | 28.2% | 1.61% (active) | -8.05% (active) | -8.32% (active) | 25.8% | –
Cc1cc(O)cc(-c2nn(C)cc2-c2cc(N3CCOCC3)nc(-c3cccnc3)n2)c1 | 22.7% | 17.4% | 1.48% (active) | 33.8 | 21.5% | 22.7% | 1.65% (active) | 18.1% | 25.6% | 46.8% | 51.5% | 52.3% | 32.3 | 30.5% | 51.6% | 37.9% | 43.9% | -36.3% (active) | 24.3% | 26.8%
CC1(C)CC[C@]23CC[C@]4(C)[C@H](CC[C@@H]5[C@@]6(C)C/C(=C/O)C(=O)C(C)(C)[C@@H]6CC[C@]54C)[C@H]2[C@H]1OC3 | 110% | 100% | 104% | 98 | 105% | 86.1% | 101% | 93% | 90.8% | 107% | 108% | 98.4% | 99.2 | 85% | 113% | 110% | 91.1% | 105% | 99.5% | –
CC(C)NS(=O)(=O)/N=C1\NC(=O)NC1=C(Cl)Cl | 86.3% | 99% | 104% | 94.3 | 90.6% | 94.5% | 92.8% | 84.5% | 94.8% | 108% | 95.6% | 103% | 94.8 | 102% | 116% | 113% | 91.6% | 116% | 81.4% | –
COc1cc(/C=C/C(=O)c2cc(OC)c(OC)c(OC)c2)ccc1Oc1nc2c(c(=O)n(C)c(=O)n2C)n1C | 0.728% (active) | -51.1% (active) | 31% | 18.7 | -81.9% (active) | 7.57% (active) | 28.9% | -74.1% (active) | -81.1% (active) | -45.3% (active) | 76.3% | 1.98% (active) | 11.6 | -92.1% (active) | -8.16% (active) | -21.9% (active) | -47.2% (active) | 29.4% | 5.81% (active) | 2.13% (active)
O=C(/C=C/C12c3ccccc3C(c3ccccc31)C1C(=O)NC(=O)C12)c1ccc(I)cc1 (stereo not given) | 39.7% | 29.6% | 63.6% | 63.4 | 34.5% | 34.5% | 69.5% | 51.9% | 37.8% | 64% | 56.7% | 66.1% | 50.9 | 46.2% | 66.7% | 67.6% | 60.4% | 56.1% | 1.53% (active) | –
C=C[C@@]1(C)CC(=O)[C@@H](C(C)(C)c2cn(C)c3ccc(Br)cc23)C[C@@H]1O[Si](C)(C)C(C)(C)C | 102% | 103% | 102% | 98.9 | 97.4% | 84.1% | 104% | 93.7% | 90.4% | 100% | 97.8% | 99.3% | 97.6 | 94% | 98.1% | 111% | 90.2% | 106% | 89.5% | –
COc1ccc(C2C3=C(COC3=O)N(CCO)c3cc4c(cc32)OCO4)cc1OC (stereo not given) | 77% | 39.9% | 71% | 88.1 | 97.9% | 58.3% | 67.9% | 71.8% | 77.2% | 89% | 93.2% | 96.1% | 94.8 | 95.9% | 105% | 101% | 98.4% | 79% | 65.2% | 88.5%
